Test results: the supplement of paper PMC10515830
Counter-ions that a name gives are not always drawn.

What was measured:
Details in all cases: 10 µM; exposure time 6 h
[1] = tested on: Danio rerio larvae (5 dpf); assay: difference in excitability vs DMSO (percentage points); higher = more excitable than DMSO
Procedure, shortened: (§1)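 In 96-well plates, 48 wild-type zebrafish larvae aged 5 dpf per compound received 100 µL egg water with library compound at 10 µM final for 6 h. Three hours into this, a 3-h programme of moving lines and 100 ms, 400Hz tones ran at 28.5 ℃ while plates were photographed every 6 s. Z-LaP Tracker scored the behaviours, and each is given as the compound mean minus the vehicle control mean in percentage points.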

[2] = tested on: Danio rerio larvae (5 dpf); assay: difference in startle response vs DMSO (percentage points); higher = stronger startle than DMSO
Procedure, shortened: as §1

[3] = tested on: Danio rerio larvae (5 dpf); assay: difference in activity during first hour vs DMSO (percentage points); higher = more activity than DMSO
Procedure, shortened: as §1

[4] = tested on: Danio rerio larvae (5 dpf); assay: difference in habituation to acoustic stimuli vs DMSO (percentage points); higher = more habituation than DMSO
Procedure, shortened: as §1

[5] = tested on: Danio rerio larvae (5 dpf); assay: difference in combined optomotor response to red, green and blue moving lines vs DMSO (percentage points); higher = stronger optomotor response than DMSO
Procedure, shortened: as §1

SMILES	difference in excitability [1]	difference in startle response [2]	difference in activity during first hour [3]	difference in habituation to acoustic stimuli [4]	difference [5]
C#C[C@]1(O)CC[C@H]2[C@@H]3CCC4=CC(=O)CC[C@@H]4[C@H]3CC[C@@]21C [Norethindrone]	4.84	-3.95	-0.842	2.6	11.2
NC(=O)[C@@H]1CC[C@@H]2CN1C(=O)N2OS(=O)(=O)O [Avibactam (sodium salt)]	1.97	0.773	5.58	4.75	6.37
CO[C@H]1C(=O)[C@]2(C)[C@@H](OC)C[C@H]3OC[C@@]3(OC(C)=O)[C@H]2[C@H](OC(=O)c2ccccc2)[C@]2(O)C[C@H](OC(=O)[C@H](O)[C@@H](NC(=O)OC(C)(C)C)c3ccccc3)C(C)=C1C2(C)C [Cabazitaxel]	6.19	4.59	13.7	3.39	2.83
CN(C)CC/C=C1/c2ccccc2COc2ccc(CC(=O)O)cc21 [Olopatadine (hydrochloride)]	2.11	-1.34	-6.94	3.84	2.97
Cc1ccc(Cl)c(Nc2ccccc2C(=O)O)c1Cl [Meclofenamate (sodium salt)]	11.1	12.4	-18	-13.1	-19.7
Cc1ncc(CO)c(CO)c1O [Pyridoxine]	-7.67	5.43	7.49	4.31	4.65
N[C@@H]1CCCCN(c2c(F)cc3c(=O)c(C(=O)O)cn(C4CC4)c3c2Cl)C1 [Besifloxacin (hydrochloride)]	13	0.0054	5.97	-5.08	0.455
Cc1nc(Nc2ncc(C(=O)Nc3c(C)cccc3Cl)s2)cc(N2CCN(CCO)CC2)n1 [Dasatinib]	11.4	-1.6	-4.95	1.58	-0.962
Cc1cn[nH]c1 [Fomepizole]	-1.56	-0.451	3.73	2.38	-2.44
CN(Cc1ccc(C(C)(C)C)cc1)Cc1cccc2ccccc12 [Butenafine (hydrochloride)]	2.06	2.01	-10.7	0.859	-2.95
c1cnc2cc3c(cc2n1)[C@@H]1CNC[C@H]3C1 [Varenicline (tartrate)]	0.228	1.55	3.08	5.66	-2.67
CC(C)NCC(O)c1ccc(NS(C)(=O)=O)cc1 (stereo not given) [Sotalol (hydrochloride)]	-4.39	-2.26	12	-2.03	-2.43
CC(C)CCCCC(=O)N[C@@H](CCNCS(=O)(=O)O)C(=O)N[C@H](C(=O)N[C@@H](CCNCS(=O)(=O)O)C(=O)N[C@H]1CCNC(=O)[C@H]([C@@H](C)O)NC(=O)[C@H](CCNCS(=O)(=O)O)NC(=O)[C@H](CCNCS(=O)(=O)O)NC(=O)[C@H](CC(C)C)NC(=O)[C@@H](CC(C)C)NC(=O)[C@H](CCNCS(=O)(=O)O)NC1=O)[C@@H](C)O.CC[C@@H](C)CCCCC(=O)N[C@@H](CCNCS(=O)(=O)O)C(=O)N[C@H](C(=O)N[C@@H](CCNCS(=O)(=O)O)C(=O)N[C@H]1CCNC(=O)[C@H]([C@@H](C)O)NC(=O)[C@H](CCNCS(=O)(=O)O)NC(=O)[C@H](CCNCS(=O)(=O)O)NC(=O)[C@H](CC(C)C)NC(=O)[C@@H](CC(C)C)NC(=O)[C@H](CCNCS(=O)(=O)O)NC1=O)[C@@H](C)O [Colistin Methanesulfonate (sodium salt)]	20.4	-4.76	4.65	0.808	-2.32
CC1(C)O[C@@H]2[C@@H](CO[C@@]3(COS(N)(=O)=O)OC(C)(C)O[C@@H]23)O1 [Topiramate]	-2.77	10.8	-1.72	1.75	-0.45
N[C@H](C(=O)O)[C@H](O)c1ccc(O)c(O)c1 [Droxidopa]	0.975	0.64	3.89	5.02	2.12
C[C@H]1c2cccc(O)c2C(=O)C2=C(O)[C@]3(O)C(=O)C(C(N)=O)=C(O)[C@@H](N(C)C)[C@@H]3[C@@H](O)[C@@H]21 [Doxycycline (hyclate)]	12.8	3.11	5.72	7.01	-0.304
CN(C/C=C/C#CC(C)(C)C)Cc1cccc2ccccc12 [Terbinafine (hydrochloride)]	7.35	0.627	1.02	-1.41	-4.42
COc1cc([C@@H]2c3cc4c(cc3[C@@H](O[C@@H]3O[C@@H]5CO[C@@H](C)O[C@H]5[C@H](O)[C@H]3O)[C@H]3COC(=O)[C@H]23)OCO4)cc(OC)c1O [Etoposide]	-3.42	2.1	-5.75	2.55	-5.33
CC[C@H](C)[C@H](N)C1=N[C@H](C(=O)N[C@@H](CC(C)C)C(=O)N[C@H](CCC(=O)[O-])C(=O)N[C@H](C(=O)N[C@H]2CCCCNC(=O)[C@H](CC(N)=O)NC(=O)[C@@H](CC(=O)[O-])NC(=O)[C@H](Cc3cnc[nH]3)NC(=O)[C@@H](Cc3ccccc3)NC(=O)[C@H]([C@@H](C)CC)NC(=O)[C@@H](CCCN)NC2=O)[C@@H](C)CC)CS1.[Zn+2] [Bacitracin (zinc)]	20.6	-4.52	30.1	-11	-7.98
CSc1ccc2c(c1)N(CCC1CCCCN1C)c1ccccc1S2 (stereo not given) [Thioridazine (hydrochloride)]	19.8	-0.778	12.9	-8.21	-5
CC(=O)OCC(=O)[C@@]1(O)CC[C@H]2[C@@H]3CCC4=CC(=O)CC[C@]4(C)[C@@]3(F)[C@@H](O)C[C@@]21C [Fludrocortisone Acetate]	-4.21	4.97	-1.84	0.633	1.96
CC[C@H](C)C(=O)O[C@H]1C[C@@H](C)C=C2C=C[C@H](C)[C@H](CC[C@@H]3C[C@@H](O)CC(=O)O3)[C@H]21 [Lovastatin]	9.79	2.77	7.75	-0.0098	1.09
CCCCc1oc2ccc(NS(C)(=O)=O)cc2c1C(=O)c1ccc(OCCCN(CCCC)CCCC)cc1 [Dronedarone (hydrochloride)]	7.9	-9.8	11.1	-12.7	-11.9
Cc1c(O)c(=O)ccn1C [Deferiprone]	4.23	-1.15	8.16	-1.01	10.8
CNNCc1ccc(C(=O)NC(C)C)cc1 [Procarbazine (hydrochloride)]	0.724	-0.558	6.39	-5.35	4.87
FC(F)OC(Cl)C(F)(F)F (stereo not given) [Isoflurane]	11.1	8.95	-15.9	-1.84	-13
COc1ccc2c3c1O[C@H]1C[C@@H](O)C=C[C@@]31CCN(C)C2 [Galantamine]	1.36	-0.28	15.8	-3.53	4.1
C/C(O)=C(\C#N)C(=O)Nc1ccc(C(F)(F)F)cc1	5.48	1.5	-4.86	6.45	3.09
NCc1ccc(S(N)(=O)=O)cc1 [Mafenide]	3.79	7.01	4.01	0.954	0.998
